These results are taken from PubChem BioAssay.

The source made the active and inactive calls.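 Rule for the calls: active = GFP response above 150% of the DMSO level; inconclusive = fewer than 70 events counted for a yeast strain; inactive = the rest.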

The assay in a line: TOR pathway CIT2 reporter hit retest – S. cerevisiae, GFP fusion, cherry picks, mother/daughter gates, confirmation (AID 2274). The note with it: S. cerevisiae CIT2-GFP strain, flow cytometry, 3 h; at 10 µM; active compounds read high. (In general: In flow cytometry, cells or beads pass a laser one at a time.)
In the case of `O=C1[C@@H]2C3C=CC(O3)[C@@H]2C(=O)N1c1ccccc1`, the GFP response, % of DMSO is 100% (inactive).
As for `CCOC(=O)C1CCCN(c2nc3c(C)cccn3c(=O)c2/C=C(\C#N)C(=O)NCc2ccco2)C1` (centres undefined), the GFP response, % of DMSO is 104% (inactive).
Turning to `CCOC(=O)/C=C1\SCC(=O)N1Cc1nnc(-c2ccccc2Br)o1`, the GFP response, % of DMSO was 99.7% (inactive).
`O=C(Nc1c2c(nn1-c1ccccc1)CS(=O)C2)c1ccco1` (centres undefined): the GFP response, % of DMSO was 97.2% (inactive).
For the compound `CCn1c(=O)c(C(=O)NCCc2ccccc2)c(O)c2ccccc21`, the GFP response, % of DMSO is 98.6% (inactive).
The value for `CN1CCN(C(c2ccc(C(F)(F)F)cc2)c2ccc3cccnc3c2O)CC1` (centres undefined) was 97.3% (inactive).
As for `COc1ccc(C2N(c3ccc(Cl)cc3)N=C(C(C)=O)N(C)N2C(C)=O)cc1` (centres undefined), the GFP response, % of DMSO is 106% (inactive).
The value for `COC(=O)CCS(=O)(=O)c1nc(-c2ccccc2)cc(C(F)(F)F)n1` was 102% (inactive); that for `CCc1ccc(OCC(=O)NNC(=S)NC(=O)C2CC2)c(Br)c1` was 115% (inactive).
Take `Cc1cccc(Cn2cc(/C=C/[N+](=O)[O-])c3ccccc32)c1`: the GFP response, % of DMSO was 97.3% (inactive).
For `CCc1ccc2c(c1)C1(NN=C(c3cccc4ccccc34)S1)C(=O)N2` (centres undefined) the value was 93.1% (inactive).
`N#C/C(=C\c1c(N2CCCCCC2)nc2ccccn2c1=O)C(=O)NCc1ccco1`: the GFP response, % of DMSO is 96.9% (inactive).
Take `CCOC(=O)C(=CNNc1ccccc1)C(=O)OCC`: the GFP response, % of DMSO is 103% (inactive).
Regarding `O=C(O)Cn1cc(/C=C/[N+](=O)[O-])c2ccccc21`, the GFP response, % of DMSO was 99.7% (inactive).
`N#C/C(C(=O)Nc1ccc(Cl)cc1)=C(/S)Nc1ccccc1`: the GFP response, % of DMSO was 105% (inactive).
On to `CCCc1[nH]nc2c1C(c1ccc(OC)c(Cn3nnc4ccccc43)c1)C(C#N)=C(N)O2` (centres undefined), for which the GFP response, % of DMSO is 99.7% (inactive).
Turning to `COc1ccc(-c2csc(Nc3ncccc3C)n2)cc1`, the GFP response, % of DMSO is 103% (inactive).
For the compound `Cc1ccccc1C(=O)NNC(=S)NC(=O)c1ccc(Cl)cc1Cl`, the GFP response, % of DMSO was 101% (inactive).
For `O=C(NC(c1ccccc1)C(Cl)Cl)c1ccccc1` (centres undefined), the GFP response, % of DMSO is 107% (inactive).
The value for `Cc1ccc2nc(Cl)c3nnnn3c2c1` was 82.8% (inactive); that for `CN1C(=O)c2cccc3c(Cl)ccc(c23)C1=O` was 97.3% (inactive); that for `Cc1nc2c(-c3ccc(F)cc3)cnn2c(N)c1-c1ccccc1` was 103% (inactive).
As for `COc1ccc(C2CC(c3c(-c4ccccc4)c4cc(Cl)ccc4[nH]c3=O)=NN2S(C)(=O)=O)cc1` (centres undefined), the GFP response, % of DMSO is 99.7% (inactive).
For the compound `O=C(N/N=C\c1ccc(F)cc1)c1cc(OCC(F)(F)F)ccc1OCC(F)(F)F`, the GFP response, % of DMSO is 105% (inactive).
